Holding throughout (test): NCI-60 one-dose screen, 48 h (100 = growth as untreated, 0 = no growth, -100 = all killed)
What all share (conditions): 10 µM unless noted

Experiment [1] has as its system HCT-15 colon.
Experiment [2] concerns HT29 colon.
For experiment [3], the system named is SNB-75 CNS.
Experiment [4] has as its system SNB-19 CNS.
Experiment [5] has as its system U251 CNS.
The test system of experiment [6] is PC-3 prostate.
In experiment [7] the test system is SK-MEL-5 melanoma.
Experiment [8] has as its system UACC-62 melanoma.
Experiment [9] relates to LOX IMVI melanoma.
Experiment [10] deals with SK-MEL-28 melanoma.
For experiment [11], the system named is SK-MEL-2 melanoma.
Experiment [12] relates to SN12C renal.
Experiment [13] deals with UO-31 renal.
The test system of experiment [14] is TK-10 renal.
The subject of experiment [15] is ACHN renal.
Experiment [16] deals with CAKI-1 renal.
The subject of experiment [17] is A498 renal.
In experiment [18] the test system is CCRF-CEM leukemia.
For experiment [19], the system named is EKVX NSCLC.
In experiment [20] the test system is MOLT-4 leukemia.

Compounds without any hit were thinned out: in the full panel of roughly 83,000, 20% have a hit.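 A percent growth of 40 corresponds to 60% growth inhibition; 0 means no net growth; -100 means all cells died. Active threshold: below 10.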 A number with no mark means an inactive call. The source made the active and inactive calls.

In the case of `COc1ccc(-c2cnc3c(-c4cccc5cnccc45)cnn3c2)cc1`, the growth in [1] is 64.5%; in experiment [2], 41.3%; in experiment [3] it was 42%; in experiment [4] it was 47.2%; in [5] it was 56.3%; in experiment [6] it was 50.6%. The growth is 56.5% in experiment [7]; 59.3% in [8]; 80% in experiment [9]; 60.5% in experiment [10]; 75.5% in experiment [11]; 58.8% in experiment [12]. Also, the growth was 52.1% in experiment [13]; 65.8% in experiment [14]; -1.14% (active) in experiment [15]; 61.4% in [16]; 44.6% in experiment [17]; 59.2% in [18].

With `COC(=O)c1ccc2c(c1)[n+](=O)c(C(C)=O)c(C(F)(F)F)n2[O-]`, the growth is -77.5% (active) in experiment [1]; -56% (active) in experiment [2]; -20.5% (active) in experiment [3]; -6.44% (active) in [4]; -72.2% (active) in experiment [5]; -58.1% (active) in [6]. For the same compound, the growth in [7] is -100% (active); in [8] it was -32.7% (active); in experiment [9], -95.3% (active); in experiment [10], 27%; in experiment [11], -31.9% (active); in [19], -46.3% (active). The growth in experiment [12] is -34% (active); in experiment [14], 25.9%; in experiment [15], -99.3% (active); in [16] it was -78.5% (active); in experiment [17], 6.79% (active).

Consider `C=CC(=O)N[C@@H](/C=C/C(=O)OCC)Cc1ccc(-c2cc(Cl)cc(Cl)c2)cc1`, for which the growth is 15.2% in experiment [1]; 20.3% in [2]; 40.3% in experiment [3]; 33.9% in experiment [4]; 20.2% in experiment [5]; 16.9% in experiment [6]. In addition, the growth in experiment [7] is -88.2% (active); in [8], 9% (active); in experiment [9] it was 36.6%; in [10], 39.8%; in experiment [11], 14.1%; in experiment [19] it was 20%. Further, the growth in [12] was 3.95% (active); in experiment [14], 6.04% (active); in experiment [15], 26.7%; in experiment [16] it was 35.9%; in [18] it was 17.2%; in experiment [20] it was 1.95% (active).

For the compound `Cc1nc2sccn2c1-c1cn2ccsc2n1`, the growth is 70.3% in experiment [1]; 99.3% in experiment [2]; 84.8% in experiment [3]; 93.1% in experiment [4]; 90.8% in experiment [5]; 94.6% in experiment [6]. Further, the growth in experiment [7] is 65.6%; in experiment [8], 83.4%; in experiment [9], 98.4%; in experiment [10] it was 104%; in experiment [11], 98%; in experiment [19], 80.5%. Moreover, the growth was 93.6% in experiment [12]; 103% in experiment [14]; 99.3% in [15]; 53.1% in experiment [16]; 82.7% in [17]; 96.3% in [18].

As for `COc1cc2cc(Oc3cccc(NC(=O)Nc4cc(C(F)(F)F)cc(C(F)(F)F)c4)c3)c(C)nc2cc1OC`, the growth in [1] was 2.75% (active); in experiment [2] it was 4.89% (active); in [3], 9.73% (active); in experiment [4] it was 15.5%; in experiment [5], -26.5% (active); in [6] it was 6.82% (active). In addition, the growth is -58.5% (active) in experiment [7]; -34.6% (active) in [8]; 1.98% (active) in experiment [9]; 7.66% (active) in experiment [10]; -30.4% (active) in experiment [11]; 7.69% (active) in experiment [12]. Moreover, the growth was 11.6% in experiment [13]; 13.2% in [14]; 5.82% (active) in experiment [15]; 6.4% (active) in experiment [16]; -11.5% (active) in experiment [17]; 0.186% (active) in [18].

With `CN[C@@H](C)C(=O)N[C@H]1CCS[C@H]2CC(C)(C)[C@@H](C(=O)N[C@H]3c4ccccc4C[C@H]3OCC#CC#CCO[C@@H]3Cc4ccccc4[C@@H]3NC(=O)[C@H]3N4C(=O)[C@@H](NC(=O)[C@H](C)NC)CCS[C@H]4CC3(C)C)N2C1=O`, the growth in experiment [1] was 109%; in experiment [2] it was 112%; in experiment [3], 16.5%; in experiment [4], 97.1%; in [5], 100%; in experiment [6], 102%. Also, the growth in [7] was 66.2%; in experiment [8] it was 102%; in experiment [9], 69.7%; in experiment [10], 107%; in experiment [11], 73.7%; in experiment [19], 121%. Besides, the growth in experiment [12] was 97.8%; in experiment [14] it was 130%; in [15], 106%; in experiment [16], 99.9%; in experiment [18] it was 25.1%; in experiment [20], 95.5%.

Take `NS(=O)(=O)c1ccc(CCN2C(=O)c3cc(Cl)c(Cl)cc3C2=O)cc1`: the growth was 103% in [1]; 89.3% in [2]; 98.3% in experiment [3]; 109% in experiment [4]; 102% in experiment [5]; 99.2% in experiment [6]. Moreover, the growth in experiment [7] was 105%; in experiment [8], 103%; in [9] it was 98.2%; in experiment [10], 110%; in experiment [11] it was 96.5%; in experiment [12], 107%. The growth in [13] was 93%; in experiment [14], 88.5%; in [15], 105%; in experiment [16], 96.6%; in [17], 104%; in experiment [18], 98%. Moreover, the growth in experiment [20] is 92.4%.

For `O=C(Nc1ccccc1)Nc1ccc2cc3ccc(NC(=O)Nc4ccccc4)cc3nc2c1`, the growth in experiment [1] was 93.9%; in [2], 4.81% (active); in experiment [3] it was -0.331% (active); in [4], -27.5% (active); in [5] it was -39.3% (active); in experiment [6], 51.5%. For the same compound, the growth was 83% in experiment [7]; 18.7% in experiment [8]; -52.8% (active) in [9]; -13.4% (active) in [10]; 55.5% in experiment [11]; 86.6% in experiment [19]. Moreover, the growth is -26.5% (active) in experiment [12]; 114% in experiment [14]; 92% in experiment [15]; 80.3% in [16]; 0.957% (active) in experiment [18]; -27.6% (active) in experiment [20].

For the compound `O=C(C[n+]1cccc2ccccc21)c1ccc(O)c(O)c1`, the growth in experiment [1] was 20.8%; in experiment [2], 40.7%; in experiment [3] it was 66%; in experiment [4], 74.5%; in experiment [5], 91.1%; in [6] it was 69.9%. The growth was 82.7% in experiment [7]; 69.7% in [8]; 28.3% in [9]; 84.7% in [10]; 90.8% in [11]; 76.8% in [19]. Moreover, the growth in [12] was 72.4%; in [14], 39%; in [15], 23.7%; in [16], 83.6%; in experiment [17] it was 88.4%; in [18], -13.8% (active). For the same compound, in experiment [20], the growth is 6.56% (active).

For the origin of these results see PubChem BioAssay (NCI).
